RECQ1 helicase: qHTS Assay for Inhibitors of RecQ-Like Dna Helicase 1 (RECQ1); RECQ1 DNA unwinding, red fluorescence kinetic read; Potency, µM (titrated, usually from 57.3 µM), for the others: at the top dose activity, negative = inhibition, usual class: inhibitors; hit rate 0.54% among 240,000; AID 2549, 2010;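 also: plate controls were vehicle for no effect and no enzyme for full effect; nearly all actives have a fitted effect of over 30% in size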
Target sequence (P46063 whole entry, looked up): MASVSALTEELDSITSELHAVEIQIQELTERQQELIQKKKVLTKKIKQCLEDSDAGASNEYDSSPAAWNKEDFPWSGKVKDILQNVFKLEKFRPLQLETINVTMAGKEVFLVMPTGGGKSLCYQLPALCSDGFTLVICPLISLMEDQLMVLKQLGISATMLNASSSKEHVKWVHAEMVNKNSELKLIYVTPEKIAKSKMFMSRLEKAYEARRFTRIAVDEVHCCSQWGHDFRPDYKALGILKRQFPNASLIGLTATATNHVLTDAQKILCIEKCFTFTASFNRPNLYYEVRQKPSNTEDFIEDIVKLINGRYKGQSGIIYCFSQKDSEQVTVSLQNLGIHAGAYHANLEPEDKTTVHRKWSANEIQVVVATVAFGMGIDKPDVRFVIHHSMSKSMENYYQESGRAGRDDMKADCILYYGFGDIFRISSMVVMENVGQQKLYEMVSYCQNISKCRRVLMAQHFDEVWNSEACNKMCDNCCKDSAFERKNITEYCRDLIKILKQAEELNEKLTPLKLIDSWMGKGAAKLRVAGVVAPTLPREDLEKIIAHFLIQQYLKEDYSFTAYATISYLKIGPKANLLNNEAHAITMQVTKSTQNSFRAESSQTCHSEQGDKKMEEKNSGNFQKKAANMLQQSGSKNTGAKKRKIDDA
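RECQ1T1 50 nM; forked duplex (20 bp + 30-nt ss tails) 200 nM, ATP 2 mM final; pH 8.0, 2 mM MgCl2, 2.5 ug/ml poly(dI-dC); 15 min compound preincubation; discontinuous kinetic read over 2 h at RT.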
WRN helicase inh: qHTS for Inhibitors of WRN Helicase. Potency, µM (top dose mostly 114 µM), inactives show top-dose activity change, negative = inhibition, most hits filed as inhibitors. hit rate 0.46% among 360,000. Bifunctional 3'-5' exonuclease/ATP-dependent helicase WRN (Homo sapiens), Q14191. WRN helicase unwinding, fluorescent forked duplex, kinetic. AID 651768, 2012; also: nearly all actives have a fitted effect of over 55% in size
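Fluorescence dequenching readout, ex 525 nm/em 598 nm, kinetic mode: forked duplex DNA (100 nM final) with adjacent fluorophore and quencher unwound by WRN (20 nM final) with 2 mM ATP. Compound preincubation 15 min, room temperature.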
APEX1 inh: qHTS Assay for Inhibitors of the Human Apurinic/apyrimidinic Endonuclease 1 (APE1) | recombinant APE1, TAMRA/BHQ-2 abasic DNA cleavage fluorescence | Potency, µM (series often up to 65.8 µM), without a hit: top-dose activity change, negative = inhibition, most hits filed as inhibitors | hit rate 0.35% among 350,000 | AID 2517, 2012;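 also: plate controls were vehicle for no effect and reference inhibitor for full effect; nearly all actives have a fitted effect of over 55% in size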
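Readout is kinetic fluorescence (ex 525, em 598 nm) from cleavage of 50 nM TAMRA/BHQ-2 THF abasic duplex by 0.75 nM APE1, compound added 15 min beforehand at RT.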
BLM inh: qHTS Assay for Inhibitors of Bloom's syndrome helicase (BLM) | RecQ-like DNA helicase BLM (Homo sapiens), P54132 | recombinant BLM DNA unwinding, fluorescence dequenching | Potency, µM (top dose mostly 56.1 µM), without a hit: top-dose activity change, negative = inhibition, usual class: inhibitors | hit rate 0.2% among 350,000 | AID 2528, 2010;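 also: plate controls were vehicle for no effect and no enzyme for full effect; nearly all actives have a fitted effect of over 35% in size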
FEN1 inhibitor: qHTS Assay for the Inhibitors of Human Flap endonuclease 1 (FEN1) | P39748 | Recombinant FEN1 flap cleavage, fluorescence, 15 min | Potency, µM (titrated, usually from 114 µM), for the others: at the top dose activity change, negative = inhibition, usual class: inhibitors | hit rate 0.35% among 390,000 | AID 588795, 2011; also: nearly all actives have a fitted effect of over 65% in size
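Steps: FEN1 (10 nM) dispensed; compound added by pin tool; 15 min at room temperature; substrate added to 50 nM final; reads at 0 min and 15 min; data normalized and fitted (four-parameter Hill).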
* = called active by the depositor; i = inactive; u = inconclusive; x = no result shown; ! = not active in a repeat; [ ] = dose if it differs, or a comment. In the library only some 0.87% were active in any assay of this set; here they are far more common. Calls follow the shape of the dose curve; as a rule, active = well fitted curve in the direction sought with a large enough effect; inconclusive = small, poorly fitted or top-dose-only effect, or another doubt; inactive = no such curve, though single readings can be large; an effect the other way counts as inactive or inconclusive. Unless noted, % is scaled to controls: 0 for no effect and ±100 for the full control effect; potency is read from the fitted curve at half-maximal effect.

SMILES	RECQ1 helicase	WRN helicase inh	APEX1 inh	BLM inh	FEN1 inhibitor
CCCCNC(=O)c1sc(=S)n2c1[nH]c(=O)c1ccccc12	i	u	-3%	0%	u
COc1ccc(S(=O)(=O)NCC(c2ccco2)N2CCN(c3ccccc3F)CC2)cc1C (centres undefined)	x	x	x	-6%	-22%
COc1ccc(C2Nc3ccccc3-n3c(-c4ccccc4)c4c(=O)n(C)c(=O)n(C)c4c32)cc1 (centres undefined)	x	x	x	-26%	5%
COc1ccc(N=c2ssnc2Cl)cc1	i	u	0%	3%	-5%
O=C1c2ccccc2C(=O)N1OS(=O)(=O)c1ccccc1	-5%	x	0%	-4%	x
CCc1ccccc1-n1c(-c2ccncc2)n[nH]c1=S	4%	3%	32µM*	5%	-8%
C/C=C1\[C@H]2C=C(C)C[C@]1(N)c1ccc(=O)[nH]c1C2	x	x	2%	x	x
CC1(C)C=C2C(=NN(c3ccccc3)C(N)=C2C#N)CO1	x	3%[57.1 µM]	5%	18µM*	0%
NC(=O)c1ccc[n+]([C@@H]2O[C@H](COP(=O)([O-])OP(=O)(O)OC[C@H]3O[C@@H](n4cnc5c(N)ncnc54)[C@H](O)[C@@H]3O)[C@@H](O)[C@H]2O)c1	x	x	-1%[21 µM]	x	x
Cc1ccc(SC2=C(Sc3ccc(C)cc3)C(=O)c3ccccc3C2=O)cc1	-18%	79µM*	14%	-7%	-23%
Cc1ccc(C(C)C)c(OCC(=O)NCC2(N(C)C)CCCCC2)c1	x	x	x	1%	10%
Cc1ccc(S(=O)(=O)N2CCN(c3nc(-c4cncnc4)nc4ccccc34)CC2)cc1	x	x	x	x	-7%
O=C1Nc2ccc(I)cc2C1=Cc1cc(Br)c(O)c(Br)c1	x	x	x	x	35µM*
CN(C)CCCn1cc(C2=C(c3c[nH]c4ccccc34)C(=O)NC2=O)c2ccccc21	28µM*!	x	-10%	-14%	x
COc1ccc(Cn2c(SCc3ccc(C(=O)NC(C)C)cc3)nc3cccnc32)cc1	x	x	x	5%	4%
COc1cccc(-c2cn3c(n2)sc2cc(C(=O)NCCc4ccc(OC)c(OC)c4)ccc23)c1	x	x	x	1%	0%
CC(=O)OCCCNc1cc(SCc2ccco2)c2nonc2c1[N+](=O)[O-]	u	22µM*	u	-17%	56µM*
O=C1NC(=S)/C(=C\c2ccc(-c3ccccc3Cl)o2)S1	u	50µM*	-9%	-29%	u
Cc1cc(NS(=O)(=O)c2ccc(Nc3nc(-c4sc(N)nc4C)cs3)cc2)no1	u	25µM*	-5%	-13%	56µM*
CC(=O)c1ccc(NC(=O)CSc2nnc(-c3ccco3)c(-c3ccco3)n2)cc1	-7%	32µM*	16%	7.9µM*	32µM*
O=c1ccc2ccc(O)c(O)c2o1	i	x	13µM*	x	7.5µM*
Cc1cncn1CCc1nc2c3ccccc3nc(SCC(=O)Nc3ccc(F)cc3)n2n1	x	x	x	-8%	20%
O=C1Nc2ccccc2C(=O)C1(Cl)Cc1ccccc1 (centres undefined)	-3%	45µM*	-11%	-2%	6%
CC(C)[C@H](NS(=O)(=O)c1cccc(Cl)c1)C(=O)OCC(=O)NC(=O)CN1CCCC1=O	x	-9%	13µM*	x	-18%
COc1cc(C2Nc3cccc4cccc(c34)N2)cc(OC)c1OC(C)=O	8%	-19%	4%	-14%	32µM*
SMILES	RECQ1 helicase	WRN helicase inh	APEX1 inh	BLM inh	FEN1 inhibitor
COc1ccccc1NC(=O)c1cc2ccccc2o/c1=N\O	-13%	100µM*	0%	-20%	-5%
O=c1nc2s/c(=C\c3ccc(-c4ccccc4[N+](=O)[O-])o3)c(=O)n2nc1-c1ccccc1	-10%	14µM*	12%	u	-3%
O=C(CSc1nc2c(c(=O)[nH]1)CN(Cc1ccc3c(c1)OCO3)CC2)Nc1cccc(Cl)c1	x	x	x	-1%	-3%
COc1cc2c(NC3CCN(C)CC3)nc(N3CCCN(C)CC3)nc2cc1OCc1ccccc1	x	x	x	x	22µM*
Cc1cccc(NC(=O)CSc2nc3n[nH]c(C)c3c(=N)n2-c2cccc(Cl)c2)c1	x	x	x	2%	-19%
CCOc1ccc(Cn2c(CNS(=O)(=O)c3ccc(C(C)(C)C)cc3)nc3cccnc32)cc1	x	x	x	-9%	-26%
O=[N+]([O-])c1ccc(-c2cnc(SC(c3ccccc3)c3ccccc3)[nH]2)cc1	-16%	-7%	-4%	-8%	0%
CCOC(=O)c1nc2sc3c(c2c(=O)[nH]1)CCCC3	-6%	-9%	-2%	0%	-4%
Cc1cccc(CNC(=O)c2sc3ncnc(N(C)C4CCCCC4)c3c2C)c1	x	x	x	-10%	11%
COc1ccc2c(c1)CCc1c-2nc2ccccc2c1N1CCOCC1	18%	-18%	u	55%	50µM*
Cn1c2ccccc2c2cc(/C=N/NC(=O)c3cc(O)ccc3O)ccc21	x	22µM*	-44%	-29%	56µM*
O=C(CSc1nncc2ccccc12)Nc1cccc(C(=O)O)c1	4%	-3%	-1%	-7%	3%
O=C(NCc1ccco1)c1cccs1	-5%	-33%[57.1 µM]	-4%	0%	-3%
O=C(O)c1ccc(COc2ccccc2/C=C2\NC(=O)N(Cc3ccc(F)cc3)C2=O)cc1	-2%	-21%	-1%	-9%	u
CC(=O)c1ccsc1-c1c(C)cc2oc(=O)cc(-c3ccccc3)c2c1C	22µM*	-4%	9%	-9%[75.6 µM]	-20%
C=CCN1C(=O)/C(=C\C=C2\N(C)c3ccccc3C2(C)C)SC1=S	1.4µM*	u	3%	u	u
CCCCC(=O)Nc1ccc(C(=O)OCc2cc(=O)n3ccsc3n2)cc1	x	x	x	1%	-3%
Cc1ccc(C(C2=C(O)CC(C)(C)CC2=O)C2C(=O)CC(C)(C)CC2=O)s1 (centres undefined)	11%	56µM*	-5%	-1%	-9%
C=CCn1c(SCC(=O)NC(=O)NCc2ccco2)nc2sc(CC)cc2c1=O	-26%	-20%[11.6 µM]	32µM*	-21%	-10%
COc1ccc2nc(-n3c(O)c(C4=c5ccccc5=NC4=O)[nH]c3=S)sc2c1	-6%	25µM*	-4%	20µM*	32µM*
COc1ccc(C)cc1NC(=O)NC(C)c1c(-n2cccc2)sc(C)c1C (centres undefined)	x	x	x	-9%	-19%
O=C(Nc1ccccc1)N1CCCC2CCCCC21 (centres undefined)	-13%	-8%	-2%	-4%	-11%
Cc1ccc(NC(=O)COC(=O)/C=C/c2ccc(Br)o2)cc1S(=O)(=O)N(C)C	i	-6%[11.6 µM]	u	-12%	-26%
Cc1ccc(S(=O)(=O)C(CNC(=O)c2ccccc2F)c2cccs2)cc1 (centres undefined)	x	x	x	-1%	-2%
CC(C)(C)n1ncc2c(=O)n(Cc3ccc(-c4ccccc4C#N)cc3)cnc21	x	x	12%	x	0%
